# Laboratory results taken from the supplement of paper PMC7695840.
# Structures can show the parent of a compound that is named as a salt.
# Tested on: Staphylococcus aureus MW2 delta-mecA (mecA-)
# Assay: normalized GFP fluorescence (growth of mecA- strain) (fraction of control range); higher = more growth of mecA- strain
# Conditions: compound concentration: 150 uM; cefoxitin: subinhibitory; fluorescent label: GFP
# Method in brief: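 Fluorescence from DsRed (540/590) and GFP (485/520) was recorded after 20 h of static growth at 37 °C and 90% humidity. The wells held a 1:1 mix of pre-induced S. aureus MW2 cells, gene-bearing with DsRed and gene-deleted with GFP, in LB with a daily-set subinhibitory antibiotic dose, dispensed at 5 µL/well onto 150 μM compound (1.5% DMSO) in 1536-well plates, single replicate. Each channel was scaled per plate between single-strain control medians, excluding plates with high untreated ratios and rows with DsRed/GFP >10.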
row,Compound,normalized GFP fluorescence
1,C[C@@H]1C/C=C/C=C/C=C/C=C/[C@H](O[C@@H]2O[C@H](C)[C@@H](O)[C@H](N)[C@@H]2O)C[C@@H]2O[C@](O)(C[C@@H](O)C[C@H]3O[C@@H]3/C=C/C(=O)O1)C[C@H](O)[C@H]2C(=O)O,0.448
2,CCOc1cc2ncc(C#N)c(Nc3ccc(OCc4ccccn4)c(Cl)c3)c2cc1NC(=O)/C=C/CN(C)C [Neratinib (HKI-272)],0.0386
3,CCCCCCc1ccc(O)cc1O,0.0569
4,CN(C)C(=O)COC(=O)Cc1ccc(OC(=O)c2ccc(NC(=N)N)cc2)cc1 [Camostat Mesilate (FOY-305)],0.0607
5,CC(COc1ccccc1)N(CCCl)Cc1ccccc1 (stereo not given),0.632
6,"CN1CCN2c3ncccc3Cc3ccccc3C2C1 (stereo not given) [Mirtazapine (Remeron, Avanza)]",0.214
7,COc1ccc(CC(C)NCC(O)c2ccc(O)c(NC=O)c2)cc1 (stereo not given) [Formoterol hemifumarate],0.777
8,Cn1cnc([N+](=O)[O-])c1Sc1ncnc2[nH]cnc12,0.269
9,CCCCCCNC(=O)n1cc(F)c(=O)[nH]c1=O [Carmofur],0.605
10,N#C[C@@H]1CCCN1C(=O)CNC12CC3CC(CC(O)(C3)C1)C2 [Vildagliptin (LAF-237)],0.68
11,CCCc1nn(C)c2c(=O)[nH]c(-c3cc(S(=O)(=O)N4CCN(C)CC4)ccc3OCC)nc12,0.331
12,O=C(CCBr)N1CCN(C(=O)CCBr)CC1,0.631
13,O=C(OCc1ccccc1)c1ccccc1,0.269
14,CC(=O)O[C@]1(C(C)=O)CC[C@H]2[C@@H]3C=C(Cl)C4=CC(=O)CC[C@]4(C)[C@H]3CC[C@@]21C,0.23
15,CC(=O)OCC(=O)[C@@]1(OC(C)=O)[C@@H](C)C[C@H]2[C@@H]3C[C@H](F)C4=CC(=O)C=C[C@]4(C)[C@@]3(F)[C@@H](O)C[C@@]21C,0.256
16,O.O.O.O.O.O.O.O.O.O.O.O.O.O.O.O.O.O.O.O.O=S(=O)([O][Al])OC[C@H]1O[C@@](COS(=O)(=O)[O][Al])(O[C@H]2O[C@H](COS(=O)(=O)[O][Al])[C@@H](OS(=O)(=O)[O][Al])[C@H](OS(=O)(=O)[O][Al])[C@H]2OS(=O)(=O)[O][Al])[C@@H](OS(=O)(=O)[O][Al])[C@@H]1OS(=O)(=O)[O][Al].[Al],0.405
17,CN1CCCN=C1COC(=O)C(O)(c1ccccc1)C1CCCCC1 (stereo not given),0.399
18,O=c1[nH]cnc2c1ncn2[C@H]1CC[C@@H](CO)O1 [Didanosine (Videx)],0.446
19,Cc1nc2n(c(=O)c1CCN1CCC(c3noc4cc(F)ccc34)CC1)CCCC2O (stereo not given),0.379
20,CN1C2CCCC1CC(NC(=O)c1nn(C)c3ccccc13)C2 (stereo not given),0.718

row,Compound,normalized GFP fluorescence
1,Cc1cccc(C)c1OCC(=O)N[C@@H](Cc1ccccc1)[C@@H](O)C[C@H](Cc1ccccc1)NC(=O)[C@H](C(C)C)N1CCCNC1=O [Lopinavir (ABT-378)],0.126
2,CC(=O)O[C@]1(C(C)=O)CC[C@H]2[C@@H]3C[C@H](C)C4=CC(=O)CC[C@]4(C)[C@H]3CC[C@@]21C,0.145
3,CCC1(c2ccccc2)NC(=O)N(C)C1=O (stereo not given),0.794
4,CC(=O)[C@H]1CC[C@H]2[C@@H]3C=CC4=CC(=O)CC[C@@]4(C)[C@@H]3CC[C@]12C,0.56
5,CN(C)CCc1c[nH]c2ccc(CS(=O)(=O)N3CCCC3)cc12,0.546
6,CC(C)Cc1ccc(C(C)C(=O)O)cc1 (stereo not given),0.142
7,"CCCCC1C(=O)N(c2ccccc2)N(c2ccccc2)C1=O [Phenylbutazone (Butazolidin, Butatron)]",0.207
8,COc1cc(C(=O)NS(=O)(=O)c2ccccc2C)ccc1Cc1cn(C)c2ccc(NC(=O)OC3CCCC3)cc12 [Zafirlukast (Accolate)],-0.00168
9,CN(C)CCOC(c1ccccc1)c1ccccc1,0.272
10,C=CC[C@@H]1/C=C(\C)C[C@H](C)C[C@H](OC)[C@H]2O[C@@](O)(C(=O)C(=O)N3CCCC[C@H]3C(=O)O[C@H](/C(C)=C/[C@@H]3CC[C@@H](O)[C@H](OC)C3)[C@H](C)[C@@H](O)CC1=O)[C@H](C)C[C@@H]2OC [FK-506 (Tacrolimus)],0.0621
11,Nc1c(Br)cc(Br)cc1CN[C@H]1CC[C@H](O)CC1 [Ambroxol HCl],0.21
12,COc1cc2nc(N3CCN(C(=O)C4COc5ccccc5O4)CC3)nc(N)c2cc1OC (stereo not given) [Doxazosin mesylate],0.0162
13,CC(C)[N+]1(C)[C@@H]2CC[C@H]1C[C@@H](OC(=O)C(CO)c1ccccc1)C2 (stereo not given in full),0.206
14,Nc1nc(O)c2ncn(CCC(CO)CO)c2n1,0.331
15,Clc1ccc2c(c1)CCc1cccnc1C2=C1CCNCC1 [Desloratadine],0.102
16,OC[C@@H](O)[C@@H](O)[C@H](O)[C@@H](O)CO [Sorbitol (Glucitol)],0.227
17,COC1=CC(=O)C[C@@H](C)[C@]12Oc1c(Cl)c(OC)cc(OC)c1C2=O,0.227
18,CC(C)(Sc1cc(C(C)(C)C)c(O)c(C(C)(C)C)c1)Sc1cc(C(C)(C)C)c(O)c(C(C)(C)C)c1,0.792
19,N=C(N)N1CCc2ccccc2C1,0.353
20,C1N2CN3CN1CN(C2)C3,0.209
